Reference: paper PMC9911399, “Two distinct binding modes provide the RNA-binding protein RbFox with extraordinary sequence specificity”
Changes are numbered by the printed parent chain; changes in the protein carry UniProt numbers. The full ranking holds about 16,000 sequences; the median of “ka relative to ugcaugu” is about 0.096, and the highest 2% start at about 0.35. The sample as a whole holds a higher share of the highest values than the screen did.

T1: RBFOX1 RRM RbFoxmut (Fox-RRM*) (Homo sapiens, UniProt Q9NWB1 109-208, R118D;E147R;N151S;E152T)
T1 sequence: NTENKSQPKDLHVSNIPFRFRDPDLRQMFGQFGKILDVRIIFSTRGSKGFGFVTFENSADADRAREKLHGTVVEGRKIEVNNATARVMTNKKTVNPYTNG

B1: UCCCACC (DNA:RNA)
RNA: GGGAGACCGGAAUUCAGAUUGUCCUCCCACCUUAAAUCCCGUCGUAGCCACCA
DNA 1: CAATCTGAATTCCGGTCTCCC
DNA 2: TGGTGGCTACGACGGGATT
B2: GAGACGU (DNA:RNA)
RNA: GGGAGACCGGAAUUCAGAUUGUCCGAGACGUUUAAAUCCCGUCGUAGCCACCA
DNA 1: CAATCTGAATTCCGGTCTCCC
DNA 2: TGGTGGCTACGACGGGATT
B3: CGUCCCU (DNA:RNA)
RNA: B2 RNA with G25C, A26G, G27U, A28C, G30C
DNA 1: CAATCTGAATTCCGGTCTCCC
DNA 2: TGGTGGCTACGACGGGATT
B4: ACGGCGC (DNA:RNA)
RNA: B2 RNA with G25A, A26C, A28G, U31C
DNA 1: CAATCTGAATTCCGGTCTCCC
DNA 2: TGGTGGCTACGACGGGATT
B5: AGAGAUA (DNA:RNA)
RNA: B1 RNA with U25A, C26G, C27A, C28G, C30U, C31A
DNA 1: CAATCTGAATTCCGGTCTCCC
DNA 2: TGGTGGCTACGACGGGATT
B6: AAUCCAU (DNA:RNA)
RNA: B2 RNA with G25A, G27U, A28C, G30A
DNA 1: CAATCTGAATTCCGGTCTCCC
DNA 2: TGGTGGCTACGACGGGATT
B7: GGAAACG (DNA:RNA)
RNA: B2 RNA with A26G, G27A, C29A, G30C, U31G
DNA 1: CAATCTGAATTCCGGTCTCCC
DNA 2: TGGTGGCTACGACGGGATT
B8: ACGCCAA (DNA:RNA)
RNA: B2 RNA with G25A, A26C, A28C, G30A, U31A
DNA 1: CAATCTGAATTCCGGTCTCCC
DNA 2: TGGTGGCTACGACGGGATT
B9: CCCGGCG (DNA:RNA)
RNA: B1 RNA with U25C, C28G, A29G, C31G
DNA 1: CAATCTGAATTCCGGTCTCCC
DNA 2: TGGTGGCTACGACGGGATT
B10: GAUUCAG (DNA:RNA)
RNA: B2 RNA with G27U, A28U, G30A, U31G
DNA 1: CAATCTGAATTCCGGTCTCCC
DNA 2: TGGTGGCTACGACGGGATT
B11: GUUAUCA (DNA:RNA)
RNA: B2 RNA with A26U, G27U, C29U, G30C, U31A
DNA 1: CAATCTGAATTCCGGTCTCCC
DNA 2: TGGTGGCTACGACGGGATT
B12: GGCGUUG (DNA:RNA)
RNA: B2 RNA with A26G, G27C, A28G, C29U, G30U, U31G
DNA 1: CAATCTGAATTCCGGTCTCCC
DNA 2: TGGTGGCTACGACGGGATT
B13: GAAUCAG (DNA:RNA)
RNA: B2 RNA with G27A, A28U, G30A, U31G
DNA 1: CAATCTGAATTCCGGTCTCCC
DNA 2: TGGTGGCTACGACGGGATT
B14: GUCAUCA (DNA:RNA)
RNA: B2 RNA with A26U, G27C, C29U, G30C, U31A
DNA 1: CAATCTGAATTCCGGTCTCCC
DNA 2: TGGTGGCTACGACGGGATT
B15: CGAUCGA (DNA:RNA)
RNA: B2 RNA with G25C, A26G, G27A, A28U, U31A
DNA 1: CAATCTGAATTCCGGTCTCCC
DNA 2: TGGTGGCTACGACGGGATT
B16: GAACCAG (DNA:RNA)
RNA: B2 RNA with G27A, A28C, G30A, U31G
DNA 1: CAATCTGAATTCCGGTCTCCC
DNA 2: TGGTGGCTACGACGGGATT
B17: GGAAUCA (DNA:RNA)
RNA: B2 RNA with A26G, G27A, C29U, G30C, U31A
DNA 1: CAATCTGAATTCCGGTCTCCC
DNA 2: TGGTGGCTACGACGGGATT
B18: GAAUCGA (DNA:RNA)
RNA: B2 RNA with G27A, A28U, U31A
DNA 1: CAATCTGAATTCCGGTCTCCC
DNA 2: TGGTGGCTACGACGGGATT
B19: GGCGUCG (DNA:RNA)
RNA: B1 RNA with U25G, C26G, C28G, A29U, C31G
DNA 1: CAATCTGAATTCCGGTCTCCC
DNA 2: TGGTGGCTACGACGGGATT
B20: GAUCGAA (DNA:RNA)
RNA: B2 RNA with G27U, A28C, C29G, G30A, U31A
DNA 1: CAATCTGAATTCCGGTCTCCC
DNA 2: TGGTGGCTACGACGGGATT
B21: AGGUGCA (DNA:RNA)
RNA: B2 RNA with G25A, A26G, A28U, C29G, G30C, U31A
DNA 1: CAATCTGAATTCCGGTCTCCC
DNA 2: TGGTGGCTACGACGGGATT
B22: GUAUUCU (DNA:RNA)
RNA: B2 RNA with A26U, G27A, A28U, C29U, G30C
DNA 1: CAATCTGAATTCCGGTCTCCC
DNA 2: TGGTGGCTACGACGGGATT
B23: UCCUAGU (DNA:RNA)
RNA: B1 RNA with C28U, C30G, C31U
DNA 1: CAATCTGAATTCCGGTCTCCC
DNA 2: TGGTGGCTACGACGGGATT
B24: UUCUCAG (DNA:RNA)
RNA: B1 RNA with C26U, C28U, A29C, C30A, C31G
DNA 1: CAATCTGAATTCCGGTCTCCC
DNA 2: TGGTGGCTACGACGGGATT
B25: CGGCGAA (DNA:RNA)
RNA: B2 RNA with G25C, A26G, A28C, C29G, G30A, U31A
DNA 1: CAATCTGAATTCCGGTCTCCC
DNA 2: TGGTGGCTACGACGGGATT
B26: GUUUAAG (DNA:RNA)
RNA: B2 RNA with A26U, G27U, A28U, C29A, G30A, U31G
DNA 1: CAATCTGAATTCCGGTCTCCC
DNA 2: TGGTGGCTACGACGGGATT
B27: UCCCAUG (DNA:RNA)
RNA: B1 RNA with C30U, C31G
DNA 1: CAATCTGAATTCCGGTCTCCC
DNA 2: TGGTGGCTACGACGGGATT
B28: GGAAUCG (DNA:RNA)
RNA: B2 RNA with A26G, G27A, C29U, G30C, U31G
DNA 1: CAATCTGAATTCCGGTCTCCC
DNA 2: TGGTGGCTACGACGGGATT
B29: GGCGAUG (DNA:RNA)
RNA: B1 RNA with U25G, C26G, C28G, C30U, C31G
DNA 1: CAATCTGAATTCCGGTCTCCC
DNA 2: TGGTGGCTACGACGGGATT
B30: GUCGUCG (DNA:RNA)
RNA: B1 RNA with U25G, C26U, C28G, A29U, C31G
DNA 1: CAATCTGAATTCCGGTCTCCC
DNA 2: TGGTGGCTACGACGGGATT
B31: GUCGAUG (DNA:RNA)
RNA: B1 RNA with U25G, C26U, C28G, C30U, C31G
DNA 1: CAATCTGAATTCCGGTCTCCC
DNA 2: TGGTGGCTACGACGGGATT
B32: CGUCCCG (DNA:RNA)
RNA: B1 RNA with U25C, C26G, C27U, A29C, C31G
DNA 1: CAATCTGAATTCCGGTCTCCC
DNA 2: TGGTGGCTACGACGGGATT
B33: GAUGUCG (DNA:RNA)
RNA: B2 RNA with G27U, A28G, C29U, G30C, U31G
DNA 1: CAATCTGAATTCCGGTCTCCC
DNA 2: TGGTGGCTACGACGGGATT

biological target: T1, RBFOX1 RRM RbFoxmut (Fox-RRM*); assay: EMSA; HiTS-Eq, 1 nM pool, 10 min; buffer printed only for the single-RNA assays: 10 mM Tris pH 7.5, 150 mM NaCl, 3.4 mM EDTA, 0.001% NP-40, 30 C; settings: tags: His6 N-terminal (pET28a); label: 5' 32P
Method in brief: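 These values rest on relative association constants, computed from read-count changes of each RNA species versus the control reaction and normalised to the cognate motif. Reads came from free RNA recovered by 8% native PAGE after purified RbFox RRM (wild type or mutant) at increasing concentrations was equilibrated for 10 min in 50 µL with 1 nM of a 5′-radiolabelled pool with 7 randomized nucleotides and DNA-annealed flanks.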

| Binder | binding signal |
| --- | --- |
| B1 | 0.0864 KA relative to UGCAUGU |
| B2 | 0.0818 KA relative to UGCAUGU |
| B3 | 0.0565 KA relative to UGCAUGU |
| B4 | 0.119 KA relative to UGCAUGU |
| B5 | 0.15 KA relative to UGCAUGU |
| B6 | 0.074 KA relative to UGCAUGU |
| B7 | 0.0703 KA relative to UGCAUGU |
| B8 | 0.0795 KA relative to UGCAUGU |
| B9 | 0.098 KA relative to UGCAUGU |
| B10 | 0.155 KA relative to UGCAUGU |
| B11 | 0.18 KA relative to UGCAUGU |
| B12 | 0.367 KA relative to UGCAUGU |
| B13 | 0.389 KA relative to UGCAUGU |
| B14 | 0.129 KA relative to UGCAUGU |
| B15 | 0.0748 KA relative to UGCAUGU |
| B16 | 0.105 KA relative to UGCAUGU |
| B17 | 0.426 KA relative to UGCAUGU |

| Binder | binding signal |
| --- | --- |
| B18 | 0.561 KA relative to UGCAUGU |
| B19 | 0.203 KA relative to UGCAUGU |
| B20 | 0.113 KA relative to UGCAUGU |
| B21 | 0.21 KA relative to UGCAUGU |
| B22 | 0.0952 KA relative to UGCAUGU |
| B23 | 0.117 KA relative to UGCAUGU |
| B24 | 0.0887 KA relative to UGCAUGU |
| B25 | 0.0938 KA relative to UGCAUGU |
| B26 | 0.131 KA relative to UGCAUGU |
| B27 | 0.0994 KA relative to UGCAUGU |
| B28 | 0.387 KA relative to UGCAUGU |
| B29 | 0.404 KA relative to UGCAUGU |
| B30 | 0.15 KA relative to UGCAUGU |
| B31 | 0.141 KA relative to UGCAUGU |
| B32 | 0.0717 KA relative to UGCAUGU |
| B33 | 0.145 KA relative to UGCAUGU |
